Columns and labels:
Test in all cases: DAPPL (digital affinity profiling via proximity ligation, sequencing); 10 mM Tris-HCl pH 7.5, 50 mM NaCl, 1 mM DTT, 4% glycerol, room temperature, 30 min; GST-TFs on glutathione beads, 16-mer random dsDNA library, 0.1% formaldehyde crosslink after washing; high values mean tight binding
Conditions in all cases: protein: recombinant; tags: N-terminal GST; dsDNA, one strand shown
ERF = biological target: T1, ERF (Homo sapiens, UniProt P50548 1-548)
T1 sequence: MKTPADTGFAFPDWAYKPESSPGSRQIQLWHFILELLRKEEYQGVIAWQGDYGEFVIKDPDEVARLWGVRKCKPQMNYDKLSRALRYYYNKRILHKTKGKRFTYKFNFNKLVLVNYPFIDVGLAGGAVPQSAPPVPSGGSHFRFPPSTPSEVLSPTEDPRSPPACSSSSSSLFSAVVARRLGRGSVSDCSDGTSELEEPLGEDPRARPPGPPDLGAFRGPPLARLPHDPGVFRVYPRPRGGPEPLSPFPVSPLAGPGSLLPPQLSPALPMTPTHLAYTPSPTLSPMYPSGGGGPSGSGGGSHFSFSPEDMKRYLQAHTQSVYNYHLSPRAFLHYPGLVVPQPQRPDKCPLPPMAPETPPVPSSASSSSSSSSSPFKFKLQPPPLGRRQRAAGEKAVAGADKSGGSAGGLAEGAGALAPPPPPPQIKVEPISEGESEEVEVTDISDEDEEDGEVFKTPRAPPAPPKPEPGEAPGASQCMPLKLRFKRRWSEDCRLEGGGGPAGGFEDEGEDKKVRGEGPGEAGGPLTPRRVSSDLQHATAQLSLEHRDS
Outline: (§1)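 Binding signal is given per hexamer as its read frequency for a factor divided by its frequency in the tag-only sample. GST-fused human transcription factors were expressed in yeast, captured on glutathione beads, barcoded with DNA and pooled with that sample, then incubated with 200 nmole of a 16-mer random double-stranded DNA library in Tris/NaCl/DTT/glycerol buffer for 30 min at room temperature. The pools were then washed, crosslinked, proximity-ligated, amplified by PCR and sequenced on an Illumina NextSeq500.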

ETV3L = biological target: T2, ETV3L (Homo sapiens, UniProt Q6ZN32 1-361)
T2 sequence: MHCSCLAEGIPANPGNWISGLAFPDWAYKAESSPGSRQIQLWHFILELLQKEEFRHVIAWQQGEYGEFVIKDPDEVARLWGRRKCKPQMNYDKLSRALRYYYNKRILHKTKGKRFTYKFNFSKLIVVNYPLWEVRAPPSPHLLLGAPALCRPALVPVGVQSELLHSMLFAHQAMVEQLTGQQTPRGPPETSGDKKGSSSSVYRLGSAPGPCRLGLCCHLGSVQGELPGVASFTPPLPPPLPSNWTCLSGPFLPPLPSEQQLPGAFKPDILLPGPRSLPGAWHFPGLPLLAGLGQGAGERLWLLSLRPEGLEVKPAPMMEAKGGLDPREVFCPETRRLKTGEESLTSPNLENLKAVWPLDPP
Outline: as §1

ETS2 = biological target: T3, ETS2 (Homo sapiens, UniProt P15036 1-469)
T3 sequence: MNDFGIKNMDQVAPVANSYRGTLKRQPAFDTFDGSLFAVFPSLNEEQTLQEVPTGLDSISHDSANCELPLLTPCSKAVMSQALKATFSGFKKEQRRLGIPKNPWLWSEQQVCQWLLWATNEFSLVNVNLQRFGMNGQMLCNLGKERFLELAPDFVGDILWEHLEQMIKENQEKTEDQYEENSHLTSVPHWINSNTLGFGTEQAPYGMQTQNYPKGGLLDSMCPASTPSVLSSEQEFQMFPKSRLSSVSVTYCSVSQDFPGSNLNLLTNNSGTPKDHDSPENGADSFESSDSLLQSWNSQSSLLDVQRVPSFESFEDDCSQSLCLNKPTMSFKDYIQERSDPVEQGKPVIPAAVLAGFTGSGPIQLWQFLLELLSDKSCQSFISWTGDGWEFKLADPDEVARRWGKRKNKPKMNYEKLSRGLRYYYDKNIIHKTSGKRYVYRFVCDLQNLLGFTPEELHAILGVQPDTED
Outline: as §1

SPDEF = biological target: T4, SPDEF (Homo sapiens, UniProt O95238 1-335)
T4 sequence: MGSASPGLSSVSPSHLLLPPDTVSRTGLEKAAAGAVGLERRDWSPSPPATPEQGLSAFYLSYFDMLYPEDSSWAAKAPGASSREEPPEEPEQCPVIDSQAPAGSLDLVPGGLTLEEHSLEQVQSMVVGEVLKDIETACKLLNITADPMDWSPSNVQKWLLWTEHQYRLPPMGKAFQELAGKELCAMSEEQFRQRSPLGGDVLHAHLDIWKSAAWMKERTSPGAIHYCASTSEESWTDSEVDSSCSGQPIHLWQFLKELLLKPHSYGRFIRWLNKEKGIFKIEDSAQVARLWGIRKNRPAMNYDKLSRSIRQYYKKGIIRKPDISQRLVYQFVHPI
Outline: as §1

ETV7 = biological target: T5, ETV7 (Homo sapiens, UniProt Q9Y603 1-341)
T5 sequence: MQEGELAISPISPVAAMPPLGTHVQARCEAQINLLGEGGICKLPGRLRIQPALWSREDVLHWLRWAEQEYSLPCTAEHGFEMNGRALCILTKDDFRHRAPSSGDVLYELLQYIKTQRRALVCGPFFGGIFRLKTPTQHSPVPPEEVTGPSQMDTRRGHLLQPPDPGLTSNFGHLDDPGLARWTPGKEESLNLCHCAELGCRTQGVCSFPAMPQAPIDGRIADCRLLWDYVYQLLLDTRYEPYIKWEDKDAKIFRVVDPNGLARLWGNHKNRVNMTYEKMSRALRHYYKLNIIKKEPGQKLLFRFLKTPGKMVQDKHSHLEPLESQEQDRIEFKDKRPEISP
Outline: as §1

ELF5 = biological target: T6, ELF5 (Homo sapiens, UniProt Q9UKW6-2 1-255)
T6 sequence: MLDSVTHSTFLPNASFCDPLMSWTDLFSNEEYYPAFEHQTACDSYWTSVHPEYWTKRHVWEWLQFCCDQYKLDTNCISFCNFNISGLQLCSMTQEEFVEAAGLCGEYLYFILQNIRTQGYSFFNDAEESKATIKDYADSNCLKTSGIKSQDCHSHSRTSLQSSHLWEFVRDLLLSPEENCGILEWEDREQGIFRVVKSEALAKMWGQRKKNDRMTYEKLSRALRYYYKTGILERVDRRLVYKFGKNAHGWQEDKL
Outline: as §1

ETV3 = biological target: T7, ETV3 (Homo sapiens, UniProt P41162-2 1-143)
T7 sequence: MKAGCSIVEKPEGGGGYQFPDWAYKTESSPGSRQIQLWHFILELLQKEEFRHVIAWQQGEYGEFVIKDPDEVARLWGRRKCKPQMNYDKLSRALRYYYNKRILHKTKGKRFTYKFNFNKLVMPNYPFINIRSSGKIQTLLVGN
Outline: as §1

ETV6 = ETV6 (Homo sapiens, UniProt P41212 1-452)
Outline: as §1

ETV6, sequence (P41212 whole entry): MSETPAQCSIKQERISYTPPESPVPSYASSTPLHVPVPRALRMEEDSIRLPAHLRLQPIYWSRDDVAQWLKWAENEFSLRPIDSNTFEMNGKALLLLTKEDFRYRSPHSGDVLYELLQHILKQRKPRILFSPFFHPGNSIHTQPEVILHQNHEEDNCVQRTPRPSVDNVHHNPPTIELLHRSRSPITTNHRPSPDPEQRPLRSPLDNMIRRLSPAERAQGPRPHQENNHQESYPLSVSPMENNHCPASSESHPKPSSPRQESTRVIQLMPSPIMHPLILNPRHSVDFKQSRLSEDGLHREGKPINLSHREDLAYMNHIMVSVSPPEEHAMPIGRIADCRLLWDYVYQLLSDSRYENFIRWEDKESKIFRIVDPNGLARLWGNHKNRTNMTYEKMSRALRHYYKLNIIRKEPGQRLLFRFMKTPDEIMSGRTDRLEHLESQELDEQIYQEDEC

Row | Sequence | binding signal (ERF) | binding signal (ETV3L) | binding signal (ETS2) | binding signal (SPDEF) | binding signal (ETV7) | binding signal (ELF5) | binding signal (ETV3) | binding signal (ETV6)
1 | TCTCCT | 1.34 fold enrichment (6-mer frequency, TF over GST control) | 1.73 fold enrichment (6-mer frequency, TF over GST control) | 1.52 fold enrichment (6-mer frequency, TF over GST control) | 1.32 fold enrichment (6-mer frequency, TF over GST control) | 1.46 fold enrichment (6-mer frequency, TF over GST control) | 1.41 fold enrichment (6-mer frequency, TF over GST control) | 1.41 fold enrichment (6-mer frequency, TF over GST control) | 1.44 fold enrichment (6-mer frequency, TF over GST control)
2 | CCCAAT | 1.18 fold enrichment (6-mer frequency, TF over GST control) | 1.27 fold enrichment (6-mer frequency, TF over GST control) | 1.22 fold enrichment (6-mer frequency, TF over GST control) | 1.29 fold enrichment (6-mer frequency, TF over GST control) | 1.15 fold enrichment (6-mer frequency, TF over GST control) | 1.23 fold enrichment (6-mer frequency, TF over GST control) | 1.18 fold enrichment (6-mer frequency, TF over GST control) | 1.28 fold enrichment (6-mer frequency, TF over GST control)
3 | AATTCG | 1.38 fold enrichment (6-mer frequency, TF over GST control) | 1.38 fold enrichment (6-mer frequency, TF over GST control) | 1.23 fold enrichment (6-mer frequency, TF over GST control) | 1.25 fold enrichment (6-mer frequency, TF over GST control) | 1.32 fold enrichment (6-mer frequency, TF over GST control) | 1.2 fold enrichment (6-mer frequency, TF over GST control) | 1.29 fold enrichment (6-mer frequency, TF over GST control) | 1.24 fold enrichment (6-mer frequency, TF over GST control)
4 | TGTCTT | 1.28 fold enrichment (6-mer frequency, TF over GST control) | 1.32 fold enrichment (6-mer frequency, TF over GST control) | 1.28 fold enrichment (6-mer frequency, TF over GST control) | 1.28 fold enrichment (6-mer frequency, TF over GST control) | 1.25 fold enrichment (6-mer frequency, TF over GST control) | 1.39 fold enrichment (6-mer frequency, TF over GST control) | 1.38 fold enrichment (6-mer frequency, TF over GST control) | 1.16 fold enrichment (6-mer frequency, TF over GST control)
5 | GTTTAA | 1.21 fold enrichment (6-mer frequency, TF over GST control) | 1.24 fold enrichment (6-mer frequency, TF over GST control) | 1.15 fold enrichment (6-mer frequency, TF over GST control) | 1.05 fold enrichment (6-mer frequency, TF over GST control) | 1.21 fold enrichment (6-mer frequency, TF over GST control) | 1.17 fold enrichment (6-mer frequency, TF over GST control) | 1.13 fold enrichment (6-mer frequency, TF over GST control) | 1.13 fold enrichment (6-mer frequency, TF over GST control)
